This is an account of results in PubChem BioAssay.

Active and inactive are the calls of the source.

One assay deals with Albumin (Bos taurus) (UniProt P02769). Put plainly: compounds binding labelled BSA control protein – biochemical, small-molecule microarray, Alexa647 label, 635/667 nm fluorescence, artefact control for SMM control protein annotation, profiling panel (AID 1118).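 Also: score merges 667 nm emission intensity and signal-to-noise per printed compound spot.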 The conditions noted are these: BSA-A647 binding, fluorescence 635 nm, higher = more signal.
Assay [1] in a line: probe aXIP binding to arrayed compounds – biochemical, NeuroSMM set, 635/667 nm fluorescence, primary screen (AID 1119).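 Also: probe is the protein aXip251-270 applied at 1 µg/mL to compound-printed slides; binding of probe to printed compounds measured as 667 nm fluorescence plus signal to noise.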 The conditions noted are these: small-molecule microarray, higher = more signal, called active from +8 up or from −8 down.
Assay [2] in a line: probe aNOTCH3 binding on compound microarray – biochemical, small-molecule microarray, 635/667 nm fluorescence, primary screen (AID 1120).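 Also: probe is a biotin-tagged antibody raised against NOTCH3 rather than NOTCH3 protein; score merges spot fluorescence near 667 nm with spot signal to noise.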 The conditions noted are these: higher = more signal.
The nature of assay [3]: probe aNOTCH2 binding on compound microarray – biochemical, small-molecule microarray, 635/667 nm fluorescence, primary screen (AID 1121).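 Also: score merges feature fluorescence read at 667 nm with its signal to noise.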 The note with it: higher = more signal.
The target of assay [4] is Carbonic anhydrase 2 (Homo sapiens) (UniProt P00918). Put plainly: compounds binding carbonic anhydrase 2 – biochemical, small-molecule microarray, Alexa647-labelled CAII, profiling panel (AID 1122). The conditions noted are these: CAII-A647 binding fluorescence, higher = more signal.
Assay [5] is described as follows: COS7 lysate on small-molecule microarray, probe aHis, 635 nm (AID 1123).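 Also: z-score combines 667nm fluorescence intensity with signal-to-noise per printed compound spot.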 The conditions noted are these: COS7 cell lysate, fluorescence, higher = more signal.
Assay [6] is described as follows: probe aLAP1 signal on lysate-treated microarray – cell lysate, small-molecule microarray, COS7 lysate, primary screen (AID 1124).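 Also: lysate comes from COS7 cells expressing LAP1 and is applied at 0.3 µg/mL; score merges spot fluorescence near 667 nm with signal-to-noise over triplicate slides.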 The note with it: probe aLAP1, fluorescence, higher = more signal.
In a further assay the test system is Sam68 (KHDRBS1). Put plainly: compounds binding KHDRBS1 protein – biochemical, small-molecule microarray, 635 nm fluorescence, primary screen (AID 1125).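 Also: score merges 667 nm channel intensity with signal to noise over triplicate slides.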 The note with it: higher = more signal.
Assay [7] has as its system Chordin-like protein 2 (CHRDL2). Put plainly: compounds binding chordin-like 2 – biochemical, small-molecule microarray, 635 nm fluorescence, primary screen (AID 1126).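 Also: printed compound slides probed with Chrdl2 protein at 4 µg/mL for 1 h at 4 C; score merges 667 nm emission intensity with signal to noise over three replicate slides.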 The conditions noted are these: fluorescence 635 nm, higher = more signal.
Assay [8] deals with Concanavalin-A (Canavalia ensiformis) (UniProt P02866). The assay is described as follows: compounds binding concanavalin A lectin – biochemical, small-molecule microarray, Alexa647 label, 635 nm, artefact control for SMM control protein annotation, primary screen (AID 1127).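 Also: z combines 667 nm emission intensity with signal-to-noise across three replicate slides.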 The conditions noted are these: ConA-A647 binding fluorescence, higher = more signal.
Assay [9] in a line: compounds binding Alexa647 anti-His antibody – biochemical, small-molecule microarray, 635 nm fluorescence, artefact control for SMM control protein annotation, primary screen (AID 1128).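 Also: score merges feature fluorescence with signal-to-noise for each printed compound spot.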 The note with it: higher = more signal.
Assay [10] deals with Human papillomavirus type 1a E7 protein (residues 1-88). The assay is described as follows: HPV1a E7 small-molecule binders, primary screen, biochemical, small-molecule microarray, residues 1-88, 635 nm (AID 1129). The note with it: small-molecule microarray binding, fluorescence 635 nm; higher = more signal.
The target of assay [11] is Focal adhesion kinase 1 (Homo sapiens) (UniProt Q05397). Put plainly: PTK2 protein binding on printed compound slides – biochemical, small-molecule microarray, 635/667 nm fluorescence, BSA, DTT, primary screen (AID 1130).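 Also: composite of spot emission at 667 nm and signal to noise over triplicate slides.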 The conditions noted are these: 635 nm fluorescence, higher = more signal.
Assay [12] has as its system Fibrinogen (Alexa647-labelled). Put plainly: Alexa647-fibrinogen binding to printed small molecules – biochemical, small-molecule microarray, 635/667 nm fluorescence, artefact control for SMM control-protein annotation, profiling panel (AID 1131).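 Also: z-score merges 667 nm fluorescence with per-spot signal-to-noise over triplicate slides.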 The conditions noted are these: fibrinogen-A647 binding fluorescence, higher = more signal.
Assay [13] concerns the target Follistatin (Homo sapiens) (UniProt P19883). The assay is described as follows: FST protein binding to printed compounds – biochemical, small-molecule microarray, 635/667 nm fluorescence, primary screen (AID 1132). The conditions noted are these: 635 nm fluorescence, higher = more signal.
Assay [14] addresses Fibroblast growth factor 2 (Homo sapiens) (UniProt P09038). Put plainly: basic fibroblast growth factor binding to printed compounds – biochemical, small-molecule microarray, 635/667 nm fluorescence, primary screen (AID 1133). The note with it: FGF2, fluorescence 635/667, higher = more signal.
A short description of assay [15]: JC-1 mitochondrial potential readout, lung cancer cells – cell-based, A549, JC-1 fluorescence, basal, 24 h, 100 nL, profiling panel (AID 1138).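 Also: A549 lung adenocarcinoma cells under basal conditions with no added stimulus; test concentration not given here.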 The note with it: higher = more signal.
In another assay the test system is Lefty1. The assay is described as follows: Lefty1 protein binding to printed compounds – biochemical, small-molecule microarray, 635/667 nm fluorescence, primary screen (AID 1139). The note with it: fluorescence 635/667, higher = more signal.
For assay [16], the system named is wheat germ agglutinin (Triticum aestivum), Alexa647-labelled. Put plainly: Alexa647-WGA lectin binding to printed small molecules – biochemical, small-molecule microarray, 635/667 nm fluorescence, artefact control for SMM control-protein annotation, profiling panel (AID 1140).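 Also: score merges 667 nm feature emission with signal to noise over triplicate slides.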 The note with it: WGA-A647 binding, 635 nm fluorescence, higher = more signal.
Assay [17] deals with Luciferin 4-monooxygenase (Photinus pyralis) (UniProt P08659). The assay is described as follows: inhibition of purified Photinus pyralis luciferase – biochemical, luminescence, purified enzyme, 2006 set, primary screen (AID 1141).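 Also: cell-free assay with purified firefly luciferase at 100 ng per well in PBS; test concentration not given here.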 The conditions noted are these: purified firefly luciferase, SteadyGlo luminescence, 30 min; higher = more signal, called active from +8 up or from −8 down.
Chain of Luciferin 4-monooxygenase (Photinus pyralis) (P08659 whole entry, looked up): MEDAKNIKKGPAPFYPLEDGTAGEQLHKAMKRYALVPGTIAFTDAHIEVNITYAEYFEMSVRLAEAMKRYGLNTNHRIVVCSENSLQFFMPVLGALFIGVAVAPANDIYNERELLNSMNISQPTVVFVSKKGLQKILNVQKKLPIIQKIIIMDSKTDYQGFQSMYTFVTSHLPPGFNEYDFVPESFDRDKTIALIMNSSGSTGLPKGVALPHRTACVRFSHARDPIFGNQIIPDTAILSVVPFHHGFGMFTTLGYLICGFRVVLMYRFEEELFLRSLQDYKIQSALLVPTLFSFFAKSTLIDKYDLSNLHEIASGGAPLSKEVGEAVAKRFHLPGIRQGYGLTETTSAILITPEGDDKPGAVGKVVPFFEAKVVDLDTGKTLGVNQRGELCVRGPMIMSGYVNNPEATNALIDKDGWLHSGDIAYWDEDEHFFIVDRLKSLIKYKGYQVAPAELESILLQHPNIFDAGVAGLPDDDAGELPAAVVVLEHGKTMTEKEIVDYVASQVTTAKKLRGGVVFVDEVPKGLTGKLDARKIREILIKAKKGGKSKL

Chain of Concanavalin-A (Canavalia ensiformis) (P02866 whole entry, looked up): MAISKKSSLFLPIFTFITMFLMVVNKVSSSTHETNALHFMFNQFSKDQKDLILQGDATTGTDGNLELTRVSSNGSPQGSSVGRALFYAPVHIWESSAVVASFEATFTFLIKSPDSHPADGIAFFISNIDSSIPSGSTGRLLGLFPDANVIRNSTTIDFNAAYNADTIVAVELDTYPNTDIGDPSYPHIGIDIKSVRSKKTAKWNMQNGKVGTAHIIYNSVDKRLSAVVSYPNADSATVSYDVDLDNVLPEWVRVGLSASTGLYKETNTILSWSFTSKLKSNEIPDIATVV
Chain of Fibroblast growth factor 2 (Homo sapiens) (P09038 whole entry, looked up): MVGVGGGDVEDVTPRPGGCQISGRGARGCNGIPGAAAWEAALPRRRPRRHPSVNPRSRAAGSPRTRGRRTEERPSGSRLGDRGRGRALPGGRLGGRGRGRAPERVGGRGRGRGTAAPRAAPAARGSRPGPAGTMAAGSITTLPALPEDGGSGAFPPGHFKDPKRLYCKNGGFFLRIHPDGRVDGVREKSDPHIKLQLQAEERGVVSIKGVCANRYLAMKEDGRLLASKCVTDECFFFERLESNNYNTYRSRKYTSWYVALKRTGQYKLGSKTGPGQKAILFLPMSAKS
Chain of Follistatin (Homo sapiens) (P19883 whole entry, looked up): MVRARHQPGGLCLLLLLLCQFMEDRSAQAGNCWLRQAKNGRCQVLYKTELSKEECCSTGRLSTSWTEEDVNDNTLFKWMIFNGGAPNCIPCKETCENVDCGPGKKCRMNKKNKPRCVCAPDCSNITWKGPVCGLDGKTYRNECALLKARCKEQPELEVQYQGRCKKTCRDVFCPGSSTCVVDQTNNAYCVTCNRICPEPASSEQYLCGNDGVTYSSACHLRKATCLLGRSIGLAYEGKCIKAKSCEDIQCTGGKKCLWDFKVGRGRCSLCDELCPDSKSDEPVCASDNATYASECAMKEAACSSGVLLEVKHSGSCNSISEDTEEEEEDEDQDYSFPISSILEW
Chain of Focal adhesion kinase 1 (Homo sapiens) (Q05397 whole entry, looked up): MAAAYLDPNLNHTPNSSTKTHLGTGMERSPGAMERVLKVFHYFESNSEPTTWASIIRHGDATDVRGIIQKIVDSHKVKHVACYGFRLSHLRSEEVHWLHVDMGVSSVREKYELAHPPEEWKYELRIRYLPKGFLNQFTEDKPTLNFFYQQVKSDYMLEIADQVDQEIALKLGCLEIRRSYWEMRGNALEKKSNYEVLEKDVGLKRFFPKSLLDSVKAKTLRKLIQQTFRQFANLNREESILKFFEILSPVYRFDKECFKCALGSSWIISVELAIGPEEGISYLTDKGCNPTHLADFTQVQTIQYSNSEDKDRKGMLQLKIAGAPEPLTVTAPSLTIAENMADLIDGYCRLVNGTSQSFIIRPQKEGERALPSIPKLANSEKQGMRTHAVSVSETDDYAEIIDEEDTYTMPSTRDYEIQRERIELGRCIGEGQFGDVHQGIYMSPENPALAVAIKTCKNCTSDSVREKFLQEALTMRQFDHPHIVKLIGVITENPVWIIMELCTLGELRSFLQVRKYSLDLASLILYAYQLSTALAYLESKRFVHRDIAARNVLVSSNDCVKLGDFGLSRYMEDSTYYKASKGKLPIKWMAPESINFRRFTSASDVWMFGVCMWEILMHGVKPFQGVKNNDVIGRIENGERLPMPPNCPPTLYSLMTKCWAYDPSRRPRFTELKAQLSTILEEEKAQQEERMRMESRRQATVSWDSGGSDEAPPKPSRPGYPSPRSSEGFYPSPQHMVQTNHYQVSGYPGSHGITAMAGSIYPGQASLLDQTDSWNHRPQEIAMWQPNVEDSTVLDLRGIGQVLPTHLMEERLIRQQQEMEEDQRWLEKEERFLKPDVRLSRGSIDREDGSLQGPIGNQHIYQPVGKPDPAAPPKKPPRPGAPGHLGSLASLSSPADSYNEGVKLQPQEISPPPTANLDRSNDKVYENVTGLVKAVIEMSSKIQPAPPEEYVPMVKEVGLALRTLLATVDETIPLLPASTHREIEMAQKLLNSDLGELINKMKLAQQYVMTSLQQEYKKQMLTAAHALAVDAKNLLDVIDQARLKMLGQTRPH
Chain of Albumin (Bos taurus) (P02769 whole entry, looked up): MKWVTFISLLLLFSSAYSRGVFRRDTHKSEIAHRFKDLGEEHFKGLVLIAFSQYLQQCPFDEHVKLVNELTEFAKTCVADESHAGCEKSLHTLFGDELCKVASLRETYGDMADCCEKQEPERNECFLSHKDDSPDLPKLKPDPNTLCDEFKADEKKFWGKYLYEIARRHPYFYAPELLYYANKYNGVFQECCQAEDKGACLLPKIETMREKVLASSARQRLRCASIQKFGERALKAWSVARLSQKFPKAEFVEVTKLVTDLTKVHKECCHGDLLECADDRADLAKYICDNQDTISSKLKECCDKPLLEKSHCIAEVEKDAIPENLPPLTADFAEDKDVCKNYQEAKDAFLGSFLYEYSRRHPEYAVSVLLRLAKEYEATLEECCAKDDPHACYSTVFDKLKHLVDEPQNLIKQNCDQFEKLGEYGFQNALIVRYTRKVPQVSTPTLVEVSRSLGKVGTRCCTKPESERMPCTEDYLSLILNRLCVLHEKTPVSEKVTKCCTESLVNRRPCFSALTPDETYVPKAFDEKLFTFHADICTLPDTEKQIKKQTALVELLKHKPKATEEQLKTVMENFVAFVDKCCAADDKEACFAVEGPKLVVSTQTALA

As to `C[N+](C)(C)CCCCNC(=O)[C@@H]1C[C@@H]2C(=O)N3CCC[C@H]3C(=O)N2[C@@H]1c1cccc(OCCO)c1`, the composite z-score is -0.486 in the assay with Albumin (Bos taurus); -0.199 in assay [2]; -0.153 in assay [3]; 0.678 in assay [4]; 0.538 in [5]; 0.248 in assay [6]. Besides, the composite z-score worked out at 1.04 in the assay with Sam68 (KHDRBS1); 1.04 in assay [7]; 0.909 in assay [8]; 2.72 in assay [9]; 0.143 in assay [10]; 0.275 in assay [11]. Also, the composite z-score in assay [12] was -0.181; in assay [13], 1.39; in assay [14], 1.73; in the assay on Lefty1, 0.859; in assay [16], -0.392. Moreover, the composite Z-score in [1] is 2.6 (inactive). Moreover, the z-score in assay [15] is -0.0151; in assay [17], -1.23 (inactive).
With `Cc1ccc(S(=O)(=O)N2[C@@H](c3ccccc3)C(C(=O)O)=CC[C@H]2c2ccccc2)cc1`, the composite z-score was 0.508 with Albumin (Bos taurus); -0.0647 in [2]; -0.0771 in assay [3]; 0.837 in assay [4]; 2.33 in assay [5]; 0.498 in assay [6]. The composite z-score in the assay with Sam68 (KHDRBS1) was 0.702; in assay [7] it was -0.439; in [8], 0.0991; in assay [9] it was -0.247; in assay [10], 0.699; in assay [11] it was 0.431. Also, the composite z-score in assay [12] is 0.175; in [13], -0.12; in assay [14], -0.158; in the assay on Lefty1, 0.0236; in assay [16] it was 0.33. Further, the composite Z-score in assay [1] is 1.47 (inactive). For the same compound, the figures for the z-score in assay [15] and in assay [17] were -1.38 and 0.838 (inactive), respectively.
Turning to `COCCOC(=O)N1C(=O)[C@@]2(c3cc(C#CCNC(N)=O)ccc31)[C@H](c1ccc(OCCO)cc1)N1[C@H](c3ccccc3)[C@H](c3ccccc3)OC(=O)[C@H]1[C@@H]2C(=O)N1CCCCCCC1`, the composite z-score is -0.208 with Albumin (Bos taurus); 0.255 in assay [2]; -0.0059 in assay [3]; 0.174 in assay [4]; 0.043 in [5]; 0.332 in assay [6]. Besides, the composite z-score with Sam68 (KHDRBS1) is 0.82; in assay [7], 0.137; in [8] it was 0.669; in [9], -0.347; in assay [10], 0.718; in assay [11], 0.422. In addition, the composite z-score in assay [12] is 0.355; in assay [13], 1.35; in [14] it was 0.117; in the assay on Lefty1, 0.854; in assay [16], 0.884. Besides, the composite Z-score in assay [1] is -0.333 (inactive). Moreover, the figures for the z-score in assay [15] and in assay [17] were -0.99 and -1.45 (inactive), respectively.
`C=C[C@H](OC)[C@@H](OC(=O)Nc1ccc(SC)cc1)c1ccc(O)c(F)c1`: the composite z-score with Albumin (Bos taurus) was 0.661; in assay [2] it was 0.0864; in assay [3] it was -0.182; in assay [4] it was 0.699; in [5], 2.82; in [6], 0.694. The composite z-score was 1.24 in the assay with Sam68 (KHDRBS1); -0.267 in assay [7]; 0.187 in assay [8]; 0.705 in assay [9]; 0.0378 in assay [10]; -0.264 in assay [11]. Further, the composite z-score in assay [12] is 0.756; in assay [13], 0.171; in [14] it was 0.781; in the assay with Lefty1, -0.0871; in [16] it was 0.0251. Moreover, the composite Z-score in assay [1] was 1.13 (inactive). Besides, the z-score in assay [15] is -0.97; in [17], -3.45 (inactive).
As for `CO[C@@H]1COC(=O)CC=C[C@H](C)COC(=O)[C@H](Cc2ccccc2)NC(=O)CC=C[C@H]1C`, the composite z-score was -2.04 in the assay with Albumin (Bos taurus); -0.162 in assay [2]; -0.167 in [3]; -0.155 in assay [4]; -0.596 in [5]; 0.0055 in assay [6]. The composite z-score is 0.294 in the assay with Sam68 (KHDRBS1); 1.53 in assay [7]; -0.651 in [8]; 0.236 in assay [9]; -1.13 in assay [10]; -0.389 in assay [11]. Besides, the composite z-score in [12] is -0.811; in assay [13], 0.997; in assay [14], 1.38; in the assay on Lefty1, 1.54; in assay [16], -1.61. For the same compound, the composite Z-score in assay [1] was 0.772 (inactive). Further, the values for the z-score in [15] and in [17] were 1.5 and -0.964 (inactive), respectively.
